# Laboratory results reported in ChEMBL document CHEMBL3988442, “University of Dundee, Small-Polar-MMV Screening Library” (2021).
# For some assays here: Entries with a potency or affinity are not part of this list.
# Legend:
# Design in all cases: scale not given: direction of the effect not stated beside the values
# [1] = target: Protein translocase subunit SecA (Escherichia coli (strain K12)) (UniProt P10408); experiment: Assay to Identify E. coli SecA ATPase Inhibitors; type: functional; conditions: 30 µM
# [2] = target: T1, Ubiquitin-activating enzyme e1, putative (Leishmania donovani (strain BPK282A1)) (UniProt E9BSI1); experiment: Leishmania donovani Ubiquitin Activating Enzyme (LdE1); type: functional; conditions: 30 µM
# T1 sequence (whole entry): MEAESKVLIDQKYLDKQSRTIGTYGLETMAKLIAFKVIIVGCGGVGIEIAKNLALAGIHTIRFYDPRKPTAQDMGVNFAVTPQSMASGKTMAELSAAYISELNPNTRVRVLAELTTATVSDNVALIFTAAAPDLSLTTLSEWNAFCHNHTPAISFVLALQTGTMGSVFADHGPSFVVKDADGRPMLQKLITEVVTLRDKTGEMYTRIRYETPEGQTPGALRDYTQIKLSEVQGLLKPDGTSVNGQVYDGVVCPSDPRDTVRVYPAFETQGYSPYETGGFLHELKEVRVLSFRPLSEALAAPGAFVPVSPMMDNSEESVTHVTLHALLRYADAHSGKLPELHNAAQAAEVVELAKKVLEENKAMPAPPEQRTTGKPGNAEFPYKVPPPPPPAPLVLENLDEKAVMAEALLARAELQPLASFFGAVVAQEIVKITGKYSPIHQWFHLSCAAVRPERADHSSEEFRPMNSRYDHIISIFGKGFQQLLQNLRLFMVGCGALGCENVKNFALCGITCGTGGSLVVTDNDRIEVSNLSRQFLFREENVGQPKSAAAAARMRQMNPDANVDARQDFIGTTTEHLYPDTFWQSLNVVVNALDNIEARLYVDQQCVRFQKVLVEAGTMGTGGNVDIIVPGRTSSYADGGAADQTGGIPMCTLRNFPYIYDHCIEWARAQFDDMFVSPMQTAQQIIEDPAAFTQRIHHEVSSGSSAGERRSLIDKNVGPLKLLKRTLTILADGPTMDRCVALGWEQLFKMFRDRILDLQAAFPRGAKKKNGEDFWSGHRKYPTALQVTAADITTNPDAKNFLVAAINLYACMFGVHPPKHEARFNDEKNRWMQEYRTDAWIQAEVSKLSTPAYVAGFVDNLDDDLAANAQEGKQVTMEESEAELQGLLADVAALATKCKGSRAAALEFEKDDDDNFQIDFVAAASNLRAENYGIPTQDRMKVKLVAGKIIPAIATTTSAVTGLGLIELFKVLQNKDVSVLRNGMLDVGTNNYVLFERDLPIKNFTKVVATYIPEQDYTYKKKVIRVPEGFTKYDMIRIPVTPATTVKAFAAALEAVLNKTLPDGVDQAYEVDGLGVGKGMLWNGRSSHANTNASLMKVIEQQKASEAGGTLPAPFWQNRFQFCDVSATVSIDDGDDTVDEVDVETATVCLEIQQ
# [3] = target: AMP-activated protein kinase, AMPK (Homo sapiens) (UniProt P54646+O43741+P54619+Q9UGJ0+Q9Y478+Q13131+Q9UGI9); experiment: AMP-dependent Kinase enzyme assay. An in vitro enzyme assay that detects ADP turnover that is directly proportional to AMPK activity. This uses naive AMPK that is activated during the assay with MK-8722; type: functional; conditions: 30 µM
# [4] = target: Sialic acid-binding Ig-like lectin 9 (Homo sapiens) (UniProt Q9Y336); experiment: Hs-Siglec9 ALPHAscreen SOP 20170721; conditions: 10 µM
# [5] = test system: Trypanosoma cruzi; experiment: Trypanosoma cruzi phosphomannomutase and mannose-1-phosphate guanylyltransferase assay; type: functional; conditions: 10 µM
# [6] = target: T2, Arginase-2, mitochondrial (Homo sapiens) (UniProt P78540); experiment: in vitro enzyme assay to detect the production of urea directly proportional to the activity of Arginase II; type: functional; conditions: 33.3 µM; note: in the data most compounds retested in dose-response had high values
# T2 sequence (whole entry): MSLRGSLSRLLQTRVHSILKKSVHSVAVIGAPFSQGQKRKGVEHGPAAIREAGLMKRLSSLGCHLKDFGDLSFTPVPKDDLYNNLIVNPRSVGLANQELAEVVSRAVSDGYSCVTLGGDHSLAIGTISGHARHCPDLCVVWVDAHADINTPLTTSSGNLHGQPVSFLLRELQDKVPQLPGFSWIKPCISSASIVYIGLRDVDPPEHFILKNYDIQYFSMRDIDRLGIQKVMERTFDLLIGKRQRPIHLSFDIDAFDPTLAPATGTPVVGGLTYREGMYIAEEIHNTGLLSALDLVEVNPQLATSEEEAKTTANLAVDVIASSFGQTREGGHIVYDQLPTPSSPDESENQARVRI
# [7] = target: T3, Proteasome subunit beta (Trypanosoma cruzi) (UniProt O96673); experiment: Trypanosoma cruzi proteasome chymotrypsin-like activity (TcProtChymo) assay.; note: in the data most compounds retested in dose-response had high values; type: functional; conditions: 9.37 µM
# T3 sequence (whole entry): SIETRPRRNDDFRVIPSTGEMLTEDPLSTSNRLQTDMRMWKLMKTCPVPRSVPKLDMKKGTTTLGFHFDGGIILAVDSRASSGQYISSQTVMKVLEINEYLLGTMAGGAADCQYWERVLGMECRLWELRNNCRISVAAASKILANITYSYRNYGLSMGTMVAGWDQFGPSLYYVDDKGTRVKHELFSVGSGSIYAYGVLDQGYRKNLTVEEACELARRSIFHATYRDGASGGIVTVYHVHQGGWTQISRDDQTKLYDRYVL
# [8] = species on record: Homo sapiens; experiment: To identify inhibition of the IFN signalling (Jak-Stat) pathway via expression of an eGFP reporter gene under the control of an IFN-stimulated response element (ISRE) containing MxA promoter.; type: functional; conditions: 30 µM
# [9] = target: T4, Tyrosyl-tRNA synthetase, putative (Trypanosoma cruzi (strain CL Brener)) (UniProt Q4DSP6); experiment: Trypanosoma cruzi tyrosyl tRNA synthetase (TcYRS) _High Tyrosine SOP; type: functional; conditions: 30 µM; note: in the data most compounds retested in dose-response had high values
# T4 sequence (whole entry): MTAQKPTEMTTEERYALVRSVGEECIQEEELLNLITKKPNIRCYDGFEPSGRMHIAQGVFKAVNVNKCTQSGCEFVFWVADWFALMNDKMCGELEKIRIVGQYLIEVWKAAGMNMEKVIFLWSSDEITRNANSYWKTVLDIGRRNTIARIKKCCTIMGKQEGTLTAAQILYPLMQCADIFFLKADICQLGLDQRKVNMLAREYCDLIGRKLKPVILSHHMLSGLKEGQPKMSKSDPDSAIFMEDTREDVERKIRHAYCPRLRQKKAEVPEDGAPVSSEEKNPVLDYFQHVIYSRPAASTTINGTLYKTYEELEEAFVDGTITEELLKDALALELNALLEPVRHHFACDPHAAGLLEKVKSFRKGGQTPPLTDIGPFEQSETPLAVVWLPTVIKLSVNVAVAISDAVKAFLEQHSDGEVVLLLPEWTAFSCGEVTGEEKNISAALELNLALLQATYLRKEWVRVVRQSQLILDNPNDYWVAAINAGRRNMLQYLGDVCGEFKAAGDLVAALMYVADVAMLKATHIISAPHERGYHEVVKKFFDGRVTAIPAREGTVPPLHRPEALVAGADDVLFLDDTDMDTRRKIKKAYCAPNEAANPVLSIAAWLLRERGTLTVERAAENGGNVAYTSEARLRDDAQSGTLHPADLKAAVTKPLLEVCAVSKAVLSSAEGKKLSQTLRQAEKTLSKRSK
# [10] = target: T4, Tyrosyl-tRNA synthetase, putative (Trypanosoma cruzi (strain CL Brener)); experiment: Trypanosoma cruzi tyrosyl tRNA synthetase (TcYRS) SOP; type: functional; conditions: 30 µM
# [11] = target: Chromo domain-containing protein 1 (Saccharomyces cerevisiae (strain ATCC 204508 / S288c) (Baker's yeast)) (UniProt P32657); experiment: ScCHD-1 Enzyme Inhibition Assay; type: functional; conditions: 30 µM; note: in the data most compounds retested in dose-response had high values
# Chromo domain-containing protein 1 (Saccharomyces cerevisiae (strain ATCC 204508 / S288c) (Baker's yeast)), sequence (P32657 whole entry, the tested form may be a part): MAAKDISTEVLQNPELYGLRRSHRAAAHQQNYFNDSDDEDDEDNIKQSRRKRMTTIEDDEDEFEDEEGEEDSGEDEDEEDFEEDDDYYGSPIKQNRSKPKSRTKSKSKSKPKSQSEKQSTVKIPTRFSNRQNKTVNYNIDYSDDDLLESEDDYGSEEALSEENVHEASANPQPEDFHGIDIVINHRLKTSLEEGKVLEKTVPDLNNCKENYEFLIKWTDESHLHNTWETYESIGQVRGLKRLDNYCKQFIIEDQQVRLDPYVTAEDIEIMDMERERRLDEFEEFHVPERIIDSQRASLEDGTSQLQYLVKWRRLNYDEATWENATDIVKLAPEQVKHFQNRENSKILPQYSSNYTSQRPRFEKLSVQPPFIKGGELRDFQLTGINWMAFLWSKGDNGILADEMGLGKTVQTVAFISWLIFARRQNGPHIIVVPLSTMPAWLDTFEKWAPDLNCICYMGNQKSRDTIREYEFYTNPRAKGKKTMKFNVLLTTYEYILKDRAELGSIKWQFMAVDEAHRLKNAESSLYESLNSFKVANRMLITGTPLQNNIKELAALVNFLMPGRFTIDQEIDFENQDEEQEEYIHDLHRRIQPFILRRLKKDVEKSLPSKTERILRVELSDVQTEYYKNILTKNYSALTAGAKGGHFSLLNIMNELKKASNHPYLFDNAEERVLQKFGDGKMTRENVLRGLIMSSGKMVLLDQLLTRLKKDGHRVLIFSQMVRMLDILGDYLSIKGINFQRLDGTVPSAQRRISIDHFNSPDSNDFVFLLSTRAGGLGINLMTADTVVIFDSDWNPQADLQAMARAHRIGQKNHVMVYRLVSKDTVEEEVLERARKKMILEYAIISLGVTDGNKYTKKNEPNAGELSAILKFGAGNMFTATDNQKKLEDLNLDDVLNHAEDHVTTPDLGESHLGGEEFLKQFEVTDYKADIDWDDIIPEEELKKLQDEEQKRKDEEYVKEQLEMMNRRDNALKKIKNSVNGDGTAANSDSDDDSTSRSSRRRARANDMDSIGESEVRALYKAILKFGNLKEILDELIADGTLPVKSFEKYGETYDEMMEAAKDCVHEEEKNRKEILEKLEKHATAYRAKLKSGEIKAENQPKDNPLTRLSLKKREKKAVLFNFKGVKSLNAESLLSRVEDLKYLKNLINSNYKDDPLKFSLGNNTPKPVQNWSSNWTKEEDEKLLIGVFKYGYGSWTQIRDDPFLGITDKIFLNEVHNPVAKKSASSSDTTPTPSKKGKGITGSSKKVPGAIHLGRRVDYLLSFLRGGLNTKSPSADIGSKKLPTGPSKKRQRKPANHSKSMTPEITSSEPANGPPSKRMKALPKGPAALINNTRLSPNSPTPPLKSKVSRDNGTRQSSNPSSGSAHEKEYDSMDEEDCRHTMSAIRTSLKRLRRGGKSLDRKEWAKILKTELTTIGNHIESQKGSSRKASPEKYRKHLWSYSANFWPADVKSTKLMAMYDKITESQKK
# Sialic acid-binding Ig-like lectin 9 (Homo sapiens), sequence (Q9Y336 whole entry): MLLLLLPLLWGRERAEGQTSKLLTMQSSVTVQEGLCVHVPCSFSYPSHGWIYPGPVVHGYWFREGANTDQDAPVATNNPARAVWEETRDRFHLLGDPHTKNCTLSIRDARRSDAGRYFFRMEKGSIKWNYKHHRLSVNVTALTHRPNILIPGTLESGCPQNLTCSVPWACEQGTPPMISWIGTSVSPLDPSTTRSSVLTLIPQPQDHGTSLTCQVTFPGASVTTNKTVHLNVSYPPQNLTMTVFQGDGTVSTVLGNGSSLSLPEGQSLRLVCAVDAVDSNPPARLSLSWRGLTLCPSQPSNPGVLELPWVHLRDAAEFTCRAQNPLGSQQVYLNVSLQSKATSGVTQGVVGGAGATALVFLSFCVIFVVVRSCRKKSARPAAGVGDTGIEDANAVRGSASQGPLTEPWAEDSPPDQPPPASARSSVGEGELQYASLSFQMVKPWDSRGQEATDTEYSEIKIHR
# Protein translocase subunit SecA (Escherichia coli (strain K12)), sequence (P10408 whole entry): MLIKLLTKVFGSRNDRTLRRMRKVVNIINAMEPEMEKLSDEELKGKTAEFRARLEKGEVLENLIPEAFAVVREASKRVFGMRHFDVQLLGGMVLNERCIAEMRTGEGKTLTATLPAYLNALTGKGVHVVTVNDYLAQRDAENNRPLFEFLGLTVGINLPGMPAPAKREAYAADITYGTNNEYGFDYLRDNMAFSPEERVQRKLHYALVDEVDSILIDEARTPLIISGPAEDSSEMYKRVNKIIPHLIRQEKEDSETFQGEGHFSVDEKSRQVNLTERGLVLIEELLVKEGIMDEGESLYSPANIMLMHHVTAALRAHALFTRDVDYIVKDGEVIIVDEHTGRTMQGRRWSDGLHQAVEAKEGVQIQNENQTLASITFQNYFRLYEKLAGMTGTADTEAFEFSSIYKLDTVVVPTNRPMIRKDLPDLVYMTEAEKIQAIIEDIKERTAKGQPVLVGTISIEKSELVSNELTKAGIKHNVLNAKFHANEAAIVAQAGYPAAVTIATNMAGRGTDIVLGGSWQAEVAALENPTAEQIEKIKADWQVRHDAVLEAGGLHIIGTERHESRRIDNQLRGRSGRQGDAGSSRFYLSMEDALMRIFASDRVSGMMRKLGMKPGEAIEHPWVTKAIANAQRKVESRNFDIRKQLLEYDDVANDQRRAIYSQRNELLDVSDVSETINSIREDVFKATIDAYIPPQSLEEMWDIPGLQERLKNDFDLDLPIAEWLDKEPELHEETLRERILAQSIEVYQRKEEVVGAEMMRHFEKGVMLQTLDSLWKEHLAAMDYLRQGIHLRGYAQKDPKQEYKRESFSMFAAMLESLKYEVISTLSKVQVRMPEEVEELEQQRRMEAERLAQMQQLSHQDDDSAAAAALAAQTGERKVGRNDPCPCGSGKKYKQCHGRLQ
SMILES,Percent Effect [1] [%],Percent Effect [2] [%],Percent Effect [3] [%],Percent Effect [4] [%],Percent Effect [5] [%],Percent Effect [6] [%],Percent Effect [7] [%],Percent Effect [8] [%],Percent Effect [9] [%],Percent Effect [10] [%],Percent Effect [11] [%]
COc1ccc(CN2CCc3nc(C4CCCCN4C)ncc3C2)cc1 (stereo not given),-0.233,-8,-0.187,-0.354,3.54,-2.1,28.3,11.8,21.3,26.9,-1.3
CSC(C)C(=O)N1CCCN(Cc2cnn(C(C)C)c2)CC1 (stereo not given),1.59,21.6,-6.76,-4.41,-10.3,2,19.1,7.04,8.37,11.1,-4.54
Cc1nc(CN2CCOCC3(CCN(c4cccnc4)CC3)C2)cs1,-4.45,5.41,0.402,-0.618,-2.34,2.08,14.4,4.77,3.96,11,3.31
COc1ccc(COCC(O)CNC(=O)c2cnc(C)cn2)cc1 (stereo not given),-3.92,-8.86,0.227,0.611,0.308,-1.94,10.1,7.75,4.17,10.1,-25.8
Cc1cc(C)n(C2CN(CC(=O)N(C)Cc3ccc(C)o3)C2)n1,-4.24,5.26,17.1,6.03,2.82,3.55,9.49,-0.498,34,28.6,-4.43
COc1ccc(C2=C(C)C(N3CCc4ccccc4C3)=NS2(=O)=O)cc1,-1.81,-7.79,1.57,-18,3.45,4.52,13.1,9.07,-122,-39.7,79.2
CC1c2ncc(CN3CCN(C)CC3)n2CCN1CC1CC1 (stereo not given),-1.8,18.7,-6.67,5.11,5.99,-54.7,6.33,-3.72,6.25,17.5,-8.05
Cc1ccsc1CN(C)C(=O)Cn1nc(-c2ccc(F)cc2)oc1=O,-0.652,13.2,1.09,-2.29,3.8,-3.55,22.5,10.2,-8.51,0,-6.06
Cc1nn(C)c(C)c1C1CCCN1C(=O)c1cnc2n[nH]c(C)c2c1 (stereo not given),-5.23,16.2,-5.44,13.8,5.66,0.554,0,9.61,4.95,18.3,-3.42
CC(C)(N)CN1CCC(c2nnc(CN3CCCC3)n2C2CC2)CC1,-7.06,8,3.2,2.76,-0.0974,5.73,15.5,8.71,2.73,6.17,-4.27
